# PubChem BioAssay (Tox21)
# Inconclusive results are not listed. Calls of active or inactive are those of the source. Calls come from the whole dose curve.
# Assay: qHTS assay for small molecules that induce genotoxicity in human embryonic kidney cells expressing luciferase-tagged ATAD5 - cell viability (AID 651634); note: nearly all actives have a fitted effect of over 25% in size
# Conditions: HEK293T ATAD5-luc cells viability, CellTiter-Fluor, 15.5 h; series mostly up to 83.3 µM; activity, negative = cytotoxicity: at the top concentration
# Procedure, shortened: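 15.5 hr compound or vehicle exposure of HEK293T cells expressing luciferase-tagged ATAD5 at 37C; live-cell protease activity is read by fluorescence after 30 min of CellTiter-Fluor.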
# % is set by controls: 0 for no effect and ±100 for the full control effect; potency is the fitted concentration of half-maximal effect.
SMILES,"activity, negative = cytotoxicity",Potency
Cc1[nH]c(C)c(Cl)c(=O)c1Cl,-7.63% (inactive),–
Cc1cccc(Nc2ccccc2)c1,-28.6% (inactive),–
O=C1CCCCCCCCCCCC(=O)OCCO1,13.9% (inactive),–
COc1cc(Cl)ccc1Oc1ccc(Cl)cc1Cl,16% (inactive),–
CCCCCCCCCCCCCCOS(=O)(=O)O,9.26% (inactive),–
CCN(CC)CCOC(=O)C(c1ccccc1)C1CCCCC1 (stereo unspecified),2.19% (inactive),–
CC(C)O.CC(C)O.CCOC(=O)/C=C(\C)O.CCOC(=O)/C=C(\C)O.[Ti],9.08% (inactive),–
O=C(O)C1(C(=O)Nc2ccc(Cl)cc2Cl)CC1,-24.1% (inactive),–
CC[N+](C)(CC)CCOC(=O)C(O)(c1ccccc1)C1CCCCC1 (stereo unspecified),1.51% (inactive),–
CCCCCCCC/C=C\CCCCCCCC(=O)OCC,-13.5% (inactive),–
O=C(O)CC(=O)C(=O)O,7.01% [at 95.3 µM] (inactive),–
CCCCNc1ccc(C(=O)OCCOCCOCCOCCOCCOCCOCCOCCOCCOC)cc1,-16.9% [at 39.1 µM] (inactive),–
CNCCCCOc1ccccc1Cc1ccccc1,4.8% (inactive),–
CCOC(=O)COC(=O)c1cc(Oc2ccc(C(F)(F)F)cc2Cl)ccc1[N+](=O)[O-],-13.9% (inactive),–
Nc1ncn([C@H]2C[C@H](O)[C@@H](CO)O2)c(=O)n1,12.9% (inactive),–
NC(N)=NCCC[C@H](N)C(=O)O,-3.62% (inactive),–
C=CC(=O)OCCOCCOC(=O)C=C,–,61.4 µM (active)
CN(C)c1ccc(/C=C/c2ccc([N+](=O)[O-])cc2)cc1,49.6% [at 8.08 µM] (inactive),–
CCCCCCCCCCO[C@@H]1O[C@H](CO)[C@@H](O)[C@H](O)[C@H]1O,9.9% (inactive),–
CN1CCC(=C2c3ccccc3Sc3ccccc32)CC1,–,26.6 µM (active)
C=CCOc1ccccc1OCC(O)CNC(C)C (stereo unspecified),27.2% [at 39.1 µM] (inactive),–
C=CC(=O)OCCOCCOCCOCCOC(=O)C=C,–,54.8 µM (active)
CCO[C@H](Cc1ccc(OCCc2ccc(OS(C)(=O)=O)cc2)cc1)C(=O)O,18.9% (inactive),–
CCCCCCCCCCCCCCCCOS(=O)(=O)O,-8.54% (inactive),–

# Assay: qHTS assay for small molecule disruptors of the mitochondrial membrane potential - cell viability (AID 720634); note: nearly all actives have a fitted effect of over 20% in size;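 for activity change, negative = cytotoxicity: human HepG2 liver cancer cells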
# Conditions: HepG2 viability, ATP luminescence (CellTiter-Glo), 1 h; series mostly up to 83.2 µM; activity change, negative = cytotoxicity: at the top concentration
# Procedure, shortened: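 In this qHTS format, HepG2 cells plated overnight were pinned with compound, incubated 1 hr, and assayed for ATP luminescence with CellTiter-Glo after m-MPI dye addition.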
SMILES,Potency,"activity change, negative = cytotoxicity"
CC(C)C[C@H]1C(=O)N2CCC[C@H]2[C@]2(O)O[C@](NC(=O)[C@@H]3C=C4c5cccc6[nH]c(Br)c(c56)C[C@H]4N(C)C3)(C(C)C)C(=O)N12,inactive,–
Cc1[nH]c(C)c(Cl)c(=O)c1Cl,–,12.8% (inactive)
Cc1cccc(Nc2ccccc2)c1,–,-24.1% (inactive)
O=C1CCCCCCCCCCCC(=O)OCCO1,–,13.3% (inactive)
Cc1cccc(C)c1OCC(=O)N[C@@H](Cc1ccccc1)[C@@H](O)C[C@H](Cc1ccccc1)NC(=O)[C@H](C(C)C)N1CCCNC1=O,–,-18.8% (inactive)
CCCCCCCCCCCCCCOS(=O)(=O)O,–,4.6% (inactive)
CCN(CC)CCOC(=O)C(c1ccccc1)C1CCCCC1 (stereo unspecified),–,12.8% (inactive)
Cc1c(N)cccc1[N+](=O)[O-],–,1.71% [at 95.3 µM] (inactive)
CC(C)O.CC(C)O.CCOC(=O)/C=C(\C)O.CCOC(=O)/C=C(\C)O.[Ti],–,10.2% (inactive)
C#Cc1cccc(Nc2ncnc3cc(OCCOC)c(OCCOC)cc23)c1,–,-3.94% (inactive)
O=C(CS)Nc1ccccc1,–,18.2% (inactive)
COc1cc(Cl)c(OC)cc1N,–,7.01% (inactive)
CC1CCC(=O)C1=O (stereo unspecified),–,6.14% [at 95.3 µM] (inactive)
CC[N+](C)(CC)CCOC(=O)C(O)(c1ccccc1)C1CCCCC1 (stereo unspecified),–,-9.9% (inactive)
CCCCCCCC/C=C\CCCCCCCC(=O)OCC,–,12.3% (inactive)
O=C(O)CC(=O)C(=O)O,–,-6.8% [at 95.3 µM] (inactive)

SMILES,Potency,"activity change, negative = cytotoxicity"
CCCCNc1ccc(C(=O)OCCOCCOCCOCCOCCOCCOCCOCCOCCOC)cc1,–,-8.9% [at 39.1 µM] (inactive)
CCC(C)c1cc(C(C)(C)C)c(O)c(C(C)(C)C)c1 (stereo unspecified),–,7.8% (inactive)
CNCCCCOc1ccccc1Cc1ccccc1,–,9.56% (inactive)
Nc1ncn([C@H]2C[C@H](O)[C@@H](CO)O2)c(=O)n1,–,-5.05% (inactive)
NC(N)=NCCC[C@H](N)C(=O)O,–,-9.02% (inactive)
C=CC(=O)OCCOCCOC(=O)C=C,–,29.9% [at 95.3 µM] (inactive)
CN(C)c1ccc(/C=C/c2ccc([N+](=O)[O-])cc2)cc1,–,-8.24% [at 8.08 µM] (inactive)
CCCCCCCCCCO[C@@H]1O[C@H](CO)[C@@H](O)[C@H](O)[C@H]1O,–,8.24% (inactive)
CCCNCC(O)COc1ccccc1C(=O)CCc1ccccc1 (stereo unspecified),–,-2.68% (inactive)
O=C(Nc1ccccc1)c1ccccc1O,27.3 µM (active),–
CN1CCC(=C2c3ccccc3Sc3ccccc32)CC1,–,20.1% (inactive)
C=CCOc1ccccc1OCC(O)CNC(C)C (stereo unspecified),–,7.72% [at 39.1 µM] (inactive)
C=CC(=O)OCCOCCOCCOCCOC(=O)C=C,inactive,–
O=C(O)c1nc(Cl)c(Cl)c(Cl)c1Cl,–,11.4% (inactive)
CCO[C@H](Cc1ccc(OCCc2ccc(OS(C)(=O)=O)cc2)cc1)C(=O)O,–,5.94% (inactive)
CCCCCCCCCCCCCCCCOS(=O)(=O)O,–,0.73% (inactive)
